In PubChem BioAssay (NCATS):
Inconclusive results are not listed. Where a call stands in place of a potency, no number is given. Unmarked numbers belong to inactive results. Activity calls are given as the source filed them. The call rests on the fitted dose curve; in most records, active means well fitted curve in the direction sought with a large enough effect; inconclusive means small, poorly fitted or top-dose-only effect, or another doubt; inactive means no such curve, though single readings can be large; an effect the other way counts as inactive or inconclusive.

Test: qHTS of pediatric cancer cell lines to identify multiple opportunities for drug repurposing: Primary screen for NB-EBc1 cells (AID 1347095)
Conditions: NB-EBc1 neuroblastoma viability, CellTiter-Glo luminescence, 48 h; series mostly up to 46 µM; activity change, negative = cytotoxic: at the top concentration
In short: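 Plated cells (500-1,000 per well, growth media) were allowed to settle for 5 hours, treated with compound dilutions for 48 hours, then lysed with CellTiter-Glo for 15 min at room temperature before luminescence reading.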

Structure (SMILES)	Potency	activity change, negative = cytotoxic
O=C(O)c1cn(-c2ccc(F)cc2)c2cc(N3CCNCC3)c(F)cc2c1=O	inactive	
CN1C(C(=O)Nc2ccccn2)=C(O)c2sccc2S1(=O)=O	inactive	
Cc1cc2c(s1)Nc1ccccc1N=C2N1CCN(C)CC1	inactive	
COc1cc(OC)c(C(=O)CCCN2CCCC2)c(OC)c1	inactive	
CC1=C(C(=O)O)N2C(=O)[C@@H](NC(=O)[C@H](N)C3=CCC=CC3)[C@H]2SC1	inactive	
Nc1cc(C(Cl)=C(Cl)Cl)c(S(N)(=O)=O)cc1S(N)(=O)=O	inactive	
Nc1ccc(S(N)(=O)=O)cc1	inactive	
Clc1ccc2c(N3CCN(CCCN4CCN(c5ccnc6cc(Cl)ccc56)CC4)CC3)ccnc2c1		23.5% [at 16.1 µM]

Test: qHTS of pediatric cancer cell lines to identify multiple opportunities for drug repurposing: Primary screen for U-2 OS cells (AID 1347096); further: nearly all actives have a fitted effect of over 50% in size
Conditions: U-2 OS viability, CellTiter-Glo luminescence, 48 h; series mostly up to 46 µM; activity change, negative = cytotoxic: at the top concentration
In short: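 Cells (500-1,000/well) rested 5 h, then received compounds for 48 h; metabolically active cells were measured by CellTiter-Glo luminescence. Final concentrations spanned up to 46 µM (MIPE, 11-point) or 0.59 nM-46 µM (NPC, 8-point) in primary screens, 11-point in follow-ups.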

Structure (SMILES)	Potency	activity change, negative = cytotoxic [%]
COC(=O)C1=C(C)NC(C)=C(C(=O)OC(C)C)C1c1cccc2nonc12 (stereo not given)	inactive	
CC1(C)NC(=O)N(c2ccc([N+](=O)[O-])c(C(F)(F)F)c2)C1=O	inactive	
CC(C)(S)[C@@H](N)C(=O)O		6.09
Cc1ncc([N+](=O)[O-])n1CC(C)O (stereo not given)	inactive	
COc1cc2c(cc1OC)C1CC(=O)C(CC(C)C)CN1CC2 (stereo not given)		2.92
NS(=O)(=O)c1cc(C(=O)O)c(NCc2ccco2)cc1Cl	inactive	
COc1ccccc1N1CCN(CCN(C(=O)C2CCCCC2)c2ccccn2)CC1		3.43
Cc1cc(=O)oc2cc(O)ccc12	inactive	
CNC[C@@H](O)[C@@H](O)[C@H](O)[C@H](O)CO		13.2
c1cnc2cc3c(cc2n1)C1CNCC3C1		15.3
CCOC(=O)c1c(C)n(C)c2ccc(O)cc12	inactive	
CCOc1cc(CC(=O)N[C@@H](CC(C)C)c2ccccc2N2CCCCC2)ccc1C(=O)O		20.9
